Experimental data from PubChem BioAssay AID1159580 (chemical genetic matrix, 2015).
Values joined by “and” are separate entries in the source; they are usually repeats but may differ in a detail not shown here. Identical values can stand only once. In all, about 5,500 compounds went through this assay and about 2,000 (36%) were called active. Another 18% or so got no clear call; they are omitted. The list shows a part of the results. Unmarked numbers belong to inactive results. Cut-off read from the data, not from the text of the source: active = normalized growth mostly below about 0.91 (no sharp cut-off); inconclusive = no clear call, values can overlap the other calls; inactive = mostly above about 0.92.

Assay: chemical genetic growth profiling, strain panel (AID 1159580);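 note: tested at 20 µM; growth read once vehicle control cultures reached saturation at 30 °C; 1 = growth at the plate median or of vehicle wells; lower values mean less growth of the strain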
Conditions: S. cerevisiae deletion strains, growth OD

With `C=CCc1ccc2c(c1)OCO2` as the molecule, how does the normalized growth (locus YAL013W, strain DEP1, hits give low values) read?
Its normalized growth is 0.863 (active).

And the normalized growth (locus YAL021C, strain ccr4, hits give low values)?
The normalized growth was 1.02.

What about the normalized growth (locus YAL026C, strain drs2, hits give low values) of the same molecule?
Its normalized growth is 1.04.

What about the normalized growth (locus YAL030W, strain snc1, hits give low values) of the same molecule?
Its normalized growth is 1.01.

And the normalized growth (locus YBL061C, strain skt5, hits give low values)?
The normalized growth was 1.02.

And the normalized growth (locus YBR009C, strain hhf1, hits give low values)?
The normalized growth was 1.05.

What about the normalized growth (locus YBR021W, strain FUR4, hits give low values) of the same molecule?
The normalized growth was 1.03.

And the normalized growth (locus YBR023C, strain chs3, hits give low values)?
Its normalized growth is 1.03.

What about the normalized growth (locus YBR171W, strain sec66, hits give low values) of the same molecule?
Its normalized growth is 1.02.

What about the normalized growth (locus YBR229C, strain ROT2, hits give low values) of the same molecule?
The normalized growth was 1.02.

And the normalized growth (locus YBR231C, strain swc5, hits give low values)?
The normalized growth was 1.01.

What about the normalized growth (locus YBR279W, strain paf1, hits give low values) of the same molecule?
Its normalized growth is 1.03.

What about the normalized growth (locus YCL011C, strain gbp2, hits give low values) of the same molecule?
Its normalized growth is 1.03.

And the normalized growth (locus YCL016C, strain dcc1, hits give low values)?
Its normalized growth is 1.05.

And the normalized growth (locus YCL029C, strain bik1, hits give low values)?
The normalized growth was 0.99.

What about the normalized growth (locus YCL061C, strain MRC1, hits give low values) of the same molecule?
The normalized growth was 1.06.

And the normalized growth (locus YCL069W, strain vba3, hits give low values)?
Its normalized growth is 1.01.

And the normalized growth (locus YCR088W, strain abp1, hits give low values)?
Its normalized growth is 1.02.

And the normalized growth (locus YDL005C, strain med2, hits give low values)?
The normalized growth was 1.02.

And the normalized growth (locus YDL035C, strain GPR1, hits give low values)?
The normalized growth was 1.03.

And the normalized growth (locus YDL040C, strain nat1, hits give low values)?
Its normalized growth is 1.01.

And the normalized growth (locus YDL074C, strain BRE1, hits give low values)?
The normalized growth was 1.02.

What about the normalized growth (locus YDL101C, strain DUN1, hits give low values) of the same molecule?
The normalized growth was 0.999.

And the normalized growth (locus YDL185W, strain tfp1, hits give low values)?
Its normalized growth is 1.01.

What about the normalized growth (locus YDL192W, strain arf1, hits give low values) of the same molecule?
The normalized growth was 0.99.

And the normalized growth (locus YDR001C, strain nth1, hits give low values)?
Its normalized growth is 1.02.

And the normalized growth (locus YDR069C, strain doa4, hits give low values)?
The normalized growth was 1.03.

And the normalized growth (locus YDR101C, strain arx1, hits give low values)?
The normalized growth was 0.985.

What about the normalized growth (locus YDR137W, strain rgp1, hits give low values) of the same molecule?
The normalized growth was 1.05.

What about the normalized growth (locus YDR159W, strain sac3, hits give low values) of the same molecule?
The normalized growth was 0.976.

What about the normalized growth (locus YDR162C, strain NBP2, hits give low values) of the same molecule?
The normalized growth was 1.01.

And the normalized growth (locus YDR195W, strain ref2)?
The normalized growth was 0.982.

And the normalized growth (locus YDR297W, strain sur2, hits give low values)?
The normalized growth was 1.01.

And the normalized growth (locus YDR318W, strain mcm21, hits give low values)?
The normalized growth was 0.996.

And the normalized growth (locus YDR334W, strain swr1, hits give low values)?
The normalized growth was 1.03.

And the normalized growth (locus YDR335W, strain msn5, hits give low values)?
Its normalized growth is 1.02.

What about the normalized growth (locus YDR388W, hits give low values) of the same molecule?
The normalized growth was 0.987.

What about the normalized growth (locus YDR392W, strain spt3, hits give low values) of the same molecule?
The normalized growth was 0.965.

And the normalized growth (locus YDR502C, strain sam2, hits give low values)?
The normalized growth was 0.992.

What about the normalized growth (locus YEL003W, strain gim4, hits give low values) of the same molecule?
Its normalized growth is 1.02.

What about the normalized growth (locus YEL037C, strain rad23, hits give low values) of the same molecule?
The normalized growth was 1.02.

And the normalized growth (locus YEL061C, strain CIN8 (second series), hits give low values)?
Its normalized growth is 1.02.

What about the normalized growth (locus YEL061C, strain CIN8, hits give low values) of the same molecule?
The normalized growth was 1.

And the normalized growth (locus YER015W, strain faa2, hits give low values)?
The normalized growth was 1.01.

What about the normalized growth (locus YER016W, strain bim1, hits give low values) of the same molecule?
The normalized growth was 1.

And the normalized growth (locus YER110C, hits give low values)?
Its normalized growth is 0.982.

What about the normalized growth (locus YER111C, strain swi4, hits give low values) of the same molecule?
The normalized growth was 1.02.

And the normalized growth (locus YER155C, strain BEM2 (second series), hits give low values)?
The normalized growth was 0.956.

And the normalized growth (locus YER155C, strain BEM2, hits give low values)?
Its normalized growth is 0.999.

What about the normalized growth (locus YER167W, strain BCK2, hits give low values) of the same molecule?
Its normalized growth is 1.02.

And the normalized growth (locus YFR010W, strain ubp6, hits give low values)?
The normalized growth was 1.05.

And the normalized growth (locus YGL078C, strain dbp3, hits give low values)?
The normalized growth was 0.993.

And the normalized growth (locus YGL086W, strain mad1, hits give low values)?
Its normalized growth is 0.988.

What about the normalized growth (locus YGL167C, strain pmr1, hits give low values) of the same molecule?
The normalized growth was 1.02.

What about the normalized growth (locus YGL173C, strain kem1, hits give low values) of the same molecule?
Its normalized growth is 1.02.

And the normalized growth (locus YGL227W, strain vid30, hits give low values)?
The normalized growth was 1.01.

And the normalized growth (locus YGL240W, strain doc1, hits give low values)?
The normalized growth was 0.972.

And the normalized growth (locus YGL248W, strain PDE1, hits give low values)?
Its normalized growth is 1.01.

What about the normalized growth (locus YGL253W, strain hxk2, hits give low values) of the same molecule?
The normalized growth was 1.04.

What about the normalized growth (locus YGR135W, strain pre9, hits give low values) of the same molecule?
Its normalized growth is 1.01.

And the normalized growth (locus YGR229C, strain SMI1, hits give low values)?
The normalized growth was 1.03.

What about the normalized growth (locus YGR252W, strain gcn5, hits give low values) of the same molecule?
The normalized growth was 1.06.

And the normalized growth (locus YHR013C, strain ard1, hits give low values)?
Its normalized growth is 1.06.

And the normalized growth (locus YHR027C, strain rpn1, hits give low values)?
The normalized growth was 1.02.

And the normalized growth (locus YHR030C, strain SLT2, hits give low values)?
Its normalized growth is 1 and 0.954.

What about the normalized growth (locus YHR079C, strain IRE1 (second series), hits give low values) of the same molecule?
Its normalized growth is 0.989.

What about the normalized growth (locus YHR079C, strain IRE1, hits give low values) of the same molecule?
The normalized growth was 0.965.

What about the normalized growth (locus YHR094C, strain hxt1, hits give low values) of the same molecule?
The normalized growth was 0.981.

What about the normalized growth (locus YHR129C, strain ARP1, hits give low values) of the same molecule?
Its normalized growth is 1.

And the normalized growth (locus YHR142W, strain chs7, hits give low values)?
Its normalized growth is 1.07.

And the normalized growth (locus YHR200W, strain rpn10, hits give low values)?
The normalized growth was 0.99.

And the normalized growth (locus YIL066C, strain RNR3, hits give low values)?
Its normalized growth is 1.02.

What about the normalized growth (locus YIL073C, strain SPO22, hits give low values) of the same molecule?
Its normalized growth is 1.01.

And the normalized growth (locus YIL125W, strain kgd1, hits give low values)?
Its normalized growth is 0.988.

And the normalized growth (locus YIR030C, strain dcg1, hits give low values)?
The normalized growth was 0.988.

And the normalized growth (locus YJL092W, strain hpr5, hits give low values)?
The normalized growth was 1.03.

And the normalized growth (locus YJL095W, strain BCK1 (second series), hits give low values)?
Its normalized growth is 1.03.

And the normalized growth (locus YJL095W, strain BCK1, hits give low values)?
The normalized growth was 1.01.

And the normalized growth (locus YJL115W, strain asf1, hits give low values)?
Its normalized growth is 1.02.

What about the normalized growth (locus YJL129C, strain trk1, hits give low values) of the same molecule?
Its normalized growth is 1.01.

What about the normalized growth (locus YJL134W, strain LCB3, hits give low values) of the same molecule?
Its normalized growth is 1.

What about the normalized growth (locus YJL154C, strain vps35, hits give low values) of the same molecule?
Its normalized growth is 1.01.

What about the normalized growth (locus YJL164C, strain tpk1, hits give low values) of the same molecule?
The normalized growth was 1.04.

And the normalized growth (locus YJL166W, strain qcr8, hits give low values)?
Its normalized growth is 1.04.

What about the normalized growth (locus YJL168C, strain set2, hits give low values) of the same molecule?
The normalized growth was 0.987.

And the normalized growth (locus YJL187C, strain SWE1 (second series), hits give low values)?
The normalized growth was 1.01.

What about the normalized growth (locus YJL187C, strain SWE1, hits give low values) of the same molecule?
The normalized growth was 1.03.
